TDP1 inh – inhibitors of human tyrosyl-DNA phosphodiesterase TDP1 | Potency, µM (doses to about 130 µM), for the others: top-dose activity change, negative = inhibition, hits mostly inhibitors | recombinant TDP1, AlphaScreen DNA substrate cleavage | 350,000 tested, 0.28% active | Q9NUW8; also: potency is read from the fitted curve at half-maximal effect; % is scaled to controls: 0 for no effect and ±100 for the full control effect; nearly all actives have a fitted effect of over 40% in size
Target sequence (Q9NUW8 whole entry, looked up): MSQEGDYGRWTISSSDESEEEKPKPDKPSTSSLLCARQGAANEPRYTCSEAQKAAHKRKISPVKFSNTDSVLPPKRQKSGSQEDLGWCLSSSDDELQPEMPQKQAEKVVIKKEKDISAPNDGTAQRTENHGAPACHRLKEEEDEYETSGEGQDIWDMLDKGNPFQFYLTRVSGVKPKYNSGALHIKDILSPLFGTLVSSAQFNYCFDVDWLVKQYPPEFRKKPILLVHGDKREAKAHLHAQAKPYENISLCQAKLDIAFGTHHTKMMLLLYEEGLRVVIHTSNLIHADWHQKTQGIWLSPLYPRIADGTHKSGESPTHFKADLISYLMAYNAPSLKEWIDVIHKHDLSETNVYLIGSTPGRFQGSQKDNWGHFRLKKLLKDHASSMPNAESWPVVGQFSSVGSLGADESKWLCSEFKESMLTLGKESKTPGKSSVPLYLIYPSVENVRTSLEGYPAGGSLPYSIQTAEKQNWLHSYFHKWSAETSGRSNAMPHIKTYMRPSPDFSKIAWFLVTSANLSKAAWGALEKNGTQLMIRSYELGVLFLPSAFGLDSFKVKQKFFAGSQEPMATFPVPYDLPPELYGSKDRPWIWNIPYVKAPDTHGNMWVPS
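Compounds were preincubated with Tdp1 (1 nM final) for 15 min at room temperature before substrate (15 nM final) started a 5 min reaction; beads (10 ug/ml final) were then added for 10 min before AlphaScreen detection.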
DT40 TDP1 no CPT – qHTS for Inhibitors of human tyrosyl-DNA phosphodiesterase 1 (TDP1): qHTS in cells in absence of CPT | DT40 Tdp1-/- hTDP1 cells, no CPT, ATP luminescence, 48 h | Potency, µM (highest dose often 46.2 µM), for the others: at the top dose activity change, negative = growth inhibition, most hits filed as inhibitors | 420,000 tested, 15% active; also: potency is read from the fitted curve at half-maximal effect; % is scaled to controls: 0 for no effect and ±100 for the full control effect; nearly all actives have a fitted effect of over 55% in size
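Growth of hTDP1-complemented DT40 Tdp1-knockout cells is measured by ATP luminescence after at least 48 hr compound exposure at 37 °C, with DMSO substituting for the 20 nM CPT used in the parallel screen.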
DT40 TDP1 CPT – growth inhibition of DT40 Tdp1-/-;hTDP1 cells with camptothecin (screen for TDP1 inhibitors). chicken DT40 Tdp1-/-;hTDP1 cells + 20 nM CPT, ATP luminescence, 48 h. Potency, µM (highest dose often 46.2 µM), inactives show at the top dose activity change, negative = growth inhibition, usual class: inhibitors. 420,000 tested, 12% active; also: potency is read from the fitted curve at half-maximal effect; % is scaled to controls: 0 for no effect and ±100 for the full control effect; nearly all actives have a fitted effect of over 55% in size
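Chicken DT40 Tdp1-/- cells stably complemented with human TDP1 were seeded at 400 cells/well in medium containing 20 nM camptothecin, exposed to pin-transferred compounds, and grown at 37 °C for at least 48 hr. Viability was read as ATP luminescence.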
TGFb SMAD3 inh – blocks TGF-b signaling; HepG2 CAGA-GFP TGF-b/SMAD3 reporter, GFP fluorescence, 18 h; TGF-beta stimulated, 500 pg/mL final; Potency, µM (doses to about 46.1 µM), inactives show at the highest dose activity, negative = inhibition, usual class: inhibitors; 410,000 tested, 1.2% active; AID 588855; also: potency is read from the fitted curve at half-maximal effect; % is scaled to controls: 0 for no effect and ±100 for the full control effect; nearly all actives have a fitted effect of over 65% in size
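GFP signal (ex488/em500-530) from TGF-beta-stimulated HEPG2 CAGA-GFP cells, 500 pg/mL final, 18 h at 37 degrees C in DMEM plus 1% FBS, normalized to unstimulated and DMSO-stimulated controls.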
HepG2 viability – counter-screen for TGF-b inhibitors: cytotoxicity in HepG2 cells; Potency, µM (titrated, usually from 46.1 µM), inactives show top-dose activity change, negative = cytotoxicity, hits mostly cytotoxic; 410,000 tested, 0.76% active; HepG2 CAGA-GFP viability, ATP luminescence, 18 h; also: potency is read from the fitted curve at half-maximal effect
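HepG2 CAGA-GFP cells (1000/well, DMEM with 1% FBS) received compound, then TGF-beta at 500 pg/mL final, and were incubated 18 hours at 37 degrees C. Viability was read by CellTiter-Glo luminescence. Media-only wells were set as complete cell-killing and DMSO as no toxicity.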
IL-1B inflam inh – blocks inflammasome-driven IL-1 beta release | 360,000 tested, 4.7% active | THP-1 LPS/ATP IL-1B secretion, AlphaLISA, 16 h; active compounds read low | activity change, % at 57.5 µM; in the data active = activity change below about -50%; inconclusive = mostly about -30% to -49%; also: % is scaled to controls: 0 for no effect and ±100 for the full control effect
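THP-1 cells pretreated 1 hr with compounds (up to 57.5 uM final), then stimulated with LPS (250 ng/mL final) plus ATP (1.25 mM final); secreted IL-1B measured by AlphaLISA after 16 hr, decreased signal indicating inhibition.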
* hit, by the source's call; u = inconclusive; x = no result shown; ! = repeats disagree; [ ] = another dose, or the depositor's remark. This is a sample that favours compounds with a hit; in the whole collection about 19% have one here. Unless noted, calls follow the shape of the dose curve; as a rule, active = well fitted curve in the direction sought with a large enough effect; inconclusive = small, poorly fitted or top-dose-only effect, or another doubt; inactive = no such curve, though single readings can be large; an effect the other way counts as inactive or inconclusive.

SMILES	TDP1 inh	DT40 TDP1 no CPT	DT40 TDP1 CPT	TGFb SMAD3 inh	HepG2 viability	IL-1B inflam inh
CCC(C)C(=O)Nc1nc2ccc(OC)cc2s1 (centres undefined)	-3%	16µM*	u	16%	1%	-3
Cc1ccccc1OCC(=O)NCC(c1ccc(Cl)cc1)N1CCCCC1 (centres undefined)	-2%	13µM*	21µM*	-17%	-15%	x
O=C(COC(=O)c1cccc(F)c1)Nc1cccc(S(=O)(=O)N2CCCCC2)c1	x	u	-17%	-1%	17%	9
CC(=O)CCC(=O)O	4%	-3%	16%	x	x	x
C[C@@H]1OC(O[C@H]2[C@H](Oc3cc(O)c4c(=O)c(O)c(-c5ccc(O)cc5)oc4c3)O[C@H](CO)[C@@H](O)[C@@H]2O)[C@H](O)[C@H](O)[C@H]1O (some centres undefined)	4%	x	x	x	x	x
CC(C)c1ccccc1NC(=O)COC(=O)Cc1c[nH]c2ccccc12	0%	-10%	0.082µM*	u	-7%	0
Cc1ccccc1CN1C(=O)C(O)(c2c[nH]c3ccccc23)c2cc(Cl)ccc21 (centres undefined)	-2%	18µM*	16µM*	16µM*	11µM*	x
NS(=O)(=O)c1ccc(NC(=O)COC(=O)CCc2ccccc2)cc1	9%	-3%	-24%	-3%	14%	10
COc1ccc(N2C(=O)C(CC(=O)Nc3ccc(F)cc3)N(CCc3ccc(OC)c(OC)c3)C2=O)cc1 (centres undefined)	0%	-12%	-14%	-1%	9%	-1
N=C1S/C(=C\c2ccc(-c3cccc(Cl)c3)o2)C(=O)N1c1nccs1	7%	2.6µM*	3.3µM*	u	2%	-14
CC(CNC(=O)COc1ccc2c(c1)OCO2)c1ccccc1 (centres undefined)	1%	-13%	-16%	7%	-5%	-5
CCCOc1cccc(NC(=O)c2cc(C)oc2C)c1	8%	16µM*	26µM*	0%	-3%	-14
COc1cc(OC)cc(-c2cc3nc4c(c(N5CCN(c6ncccn6)CC5)n3n2)CCCC4)c1	1%	23µM*	u	-3%	10%	-11
O/N=C(/C[n+]1cccc(Br)c1)c1ccc2ccccc2c1	x	13µM*	u	1%	-27%	x
CCCn1nnc(NC(=S)NC(=O)CC)n1	2%	18µM*	23µM*	-27%	-25%	-1
O=C(Cn1c(C(=O)OCCO)cc2ccccc21)c1ccccc1	x	u	8.2µM*	-32%	-17%	21
Cn1c2ccccc2c2cnn(CC(=O)NCCCN3CCN(c4ccccc4F)CC3)c(=O)c21	4%	15µM*	u	u	-18%	-21
CC(/C=N/NC(=O)NC1CCCCC1)=C\c1ccccc1	4%	21µM*	21µM*	u	-77%	u
CCNC(=O)COC(=O)c1[nH]c(C)c(C(=O)OC)c1C	0%	1%	-5%	1%	13%	37
Cc1ccc(C(=O)Nc2ncccc2O)o1	x	u	-6%	-8%	-10%	27
CCCNCC1C(Oc2ccc(Cl)cc2Cl)C(=O)N1c1cccc(C)c1C (centres undefined)	4%	18µM*	u	u	-104%	-53*
FC(F)(F)c1cccc(N2CCN(C(=S)NC3CCCC3)CC2)c1	3%	16µM*	u	u	-29%	-57*
NS(=O)(=O)c1cccc(NC(=O)CCSc2ccc(Cl)cc2)c1	0%	12µM*	u	u	12%	20
COc1ccc(OCc2ccc(-c3nc(C#N)c(NC(C)c4ccccc4)o3)o2)cc1 (centres undefined)	-4%	-15%	-11%	-32%	-23%	x
Oc1ccc(/C=N/Nc2ccc(Cl)nn2)cc1O	x	15µM*	u	-21%	-42%	45
SMILES	TDP1 inh	DT40 TDP1 no CPT	DT40 TDP1 CPT	TGFb SMAD3 inh	HepG2 viability	IL-1B inflam inh
O=C1C=CC(=O)N1c1ccc(OC(F)F)cc1	5%	0.65µM*	0.41µM*	u	-95%	-91*
S=c1[nH]nc(-c2ccc(Br)cc2)n1-c1ccc2c(c1)OCCO2	7%	18µM*	u	-1%	13%	44
C=CCN1CN(S(=O)(=O)c2cccc(Cl)c2)c2nc3ccccc3nc21	7%	u	u	u	-40%	-6
CCOC(=O)c1c(CN2CCCCC2C)oc2ccc(OC)cc12 (centres undefined)	5%	u	21µM*	-13%	-27%	-4
CSCC[C@H](NC(=O)[C@H](CC(C)C)N1CCC(NC(=O)[C@@H](NC(=O)[C@H](Cc2ccccc2)NC(=O)[C@H](CO)NC(=O)[C@H](CC(=O)O)NC(=O)[C@@H](N)CCCCN)C(C)C)C1=O)C(N)=O (some centres undefined)	9%	x	x	x	x	x
COc1ccc(-c2oc3cc(O)c(OC)c(O)c3c(=O)c2OC)cc1O	x	0.92µM*	0.92µM*	u	-38%	50
COc1cc2c(cc1OC)CN(CC(=O)NC(=O)NC1CCCCC1)CC2	1%	-13%	-3%	0%	8%	9
CN1/C(=C\C(=O)COC(=O)c2ccc(O)c(O)c2)C(C)(C)c2ccccc21	5%	6.5µM*	6.5µM*	u	-11%	5
CCOC(=O)C1(CCC(C)C)CC(CSc2nc3ccccc3[nH]2)OC1=O (centres undefined)	5%	18µM*	12µM*	-10%	-7%	25
O=c1/c(=C\c2ccc(O)cc2)sc2n1C(c1ccccc1)C(c1ccccc1)=NN=2 (centres undefined)	7%	u	u	1%	12%	-65*
ClCc1nnc(-c2cc3c(s2)CCCC3)o1	5%	16µM*	10µM*	u	-97%	-105*
O=C(N/N=C/c1ccccc1[N+](=O)[O-])c1ccncc1	x	9%	-16%	0%	-13%	11
Cc1ccc(NC(=O)CCSc2nc(-c3ccco3)cc(C(F)(F)F)n2)cc1F	-1%	u	u	-1%	0%	x
CCn1c2ccccc2nc2cc3c(cc21)c(Cl)c(=O)c1ccccc13	x	5.8µM*	8.2µM*	18µM*	-119%	26
N#C/C(=C\c1ccc(O)c(O)c1)C(=O)NCCCCc1ccccc1	17%[56.1 µM]	8.4µM*	6.7µM*	x	x	x

High-throughput results: PubChem BioAssay, National Center for Advancing Translational Sciences (NCATS)
